{
  "source": "PubChem BioAssay AID372",
  "about": "(MTDP, 2006)",
  "note": "Hit rate of the full screen: of about 100,000 compounds, about 770 (0.77%) were called active. No stated cut-off is given here; in the data, active means inhibition above about 50%; inactive means the rest. This excerpt belongs to a sample that is enriched for actives.",
  "data": [
    {"molecular_target": "Gag-Pol polyprotein (Human immunodeficiency virus type 1 group M subtype B (isolate HXB2)) (UniProt P04585)", "test": "RNase H inhibition, HIV 1 Gag Pol polyprotein, FRET biochemical assay, screening (AID 372)", "conditions": "HIV-1 RT RNase H, FRET RNA/DNA substrate fluorescence; at 10 µM; hits give high values", "values": [
      {"compound": "C=CCN(CC=C)CC(O)CN1C(=O)NC(C)(C)C1=O", "note": "(stereo not given)", "inhibition": "3% (inactive)"},
      {"compound": "O=C1CS/C(=N/N=C/c2ccc(-c3ccc(Br)cc3)o2)N1", "inhibition": "14% (inactive)"},
      {"compound": "COc1cc(/C=N/c2sc3c(c2C#N)CCCC3)cc(Br)c1O", "inhibition": "15% (inactive)"},
      {"compound": "COC(=O)/C=C1\\SC(=Nc2ccccc2)NC1=O", "inhibition": "6% (inactive)"},
      {"compound": "CCOc1ccc(NC(=S)NC(=O)/C=C/c2ccc(F)cc2)c([N+](=O)[O-])c1", "inhibition": "84% (active)"},
      {"compound": "COCCOC(=O)C1=C(C)NC(=S)NC1c1cc(OC)ccc1OC", "note": "(stereo not given)", "inhibition": "15% (inactive)"},
      {"compound": "Cc1oc2c(C)c(O)ccc2c(=O)c1-c1ccccc1Cl", "inhibition": "12% (inactive)"},
      {"compound": "COc1ccc(-n2nc3cc(C)c(NC(=O)c4ccc(-c5cccc([N+](=O)[O-])c5)o4)cc3n2)cc1", "inhibition": "42% (inactive)"},
      {"compound": "CC1CCN(C2(O)C(=O)Nc3ccc(Br)cc32)CC1", "note": "(stereo not given)", "inhibition": "14% (inactive)"},
      {"compound": "CC1=NN(c2ccc(S(N)(=O)=O)cc2)C(=O)/C1=C\\c1ccc(-c2ccc(S(N)(=O)=O)cc2)o1", "inhibition": "32% (inactive)"},
      {"compound": "Cc1ccc2nc(-c3ccc(NC(=S)NC(=O)c4ccccc4)cc3)oc2c1", "inhibition": "58% (active)"},
      {"compound": "CCOC(=O)c1ccc(NC(=O)c2cn(-c3ccccc3)nc2-c2ccccc2)cc1", "inhibition": "9% (inactive)"},
      {"compound": "CCOC(=O)c1c2c(n(-c3ccccc3)c1C)C=C(Br)C(=O)C2=O", "inhibition": "58% (active)"},
      {"compound": "COC(=O)C1=C(C)NC2=C(C(=O)CC(c3ccc(OC)cc3)C2)C1c1cccc(OC)c1OC", "note": "(stereo not given)", "inhibition": "11% (inactive)"},
      {"compound": "COc1ccc(C(=O)N/C(=C\\c2ccc(-c3cccc([N+](=O)[O-])c3)o2)C(=O)NCc2ccncc2)cc1", "inhibition": "0% (inactive)"},
      {"compound": "COc1ccc(C2CC(=O)C3=C(C2)NC(C)=C(C(=O)OCCOc2ccccc2)C3c2cccc(Br)c2)cc1", "note": "(stereo not given)", "inhibition": "6% (inactive)"},
      {"compound": "CC(C(=O)O)n1c(O)c(/C=C2/C=Nc3ccccc32)sc1=S", "note": "(stereo not given)", "inhibition": "4% (inactive)"},
      {"compound": "COc1cc(C=O)ccc1OCCCOc1ccc([N+](=O)[O-])cc1Cl", "inhibition": "29% (inactive)"},
      {"compound": "Cc1ccc2oc(-c3ccc(NC(=O)/C=C/c4ccccc4)cc3O)nc2c1", "inhibition": "22% (inactive)"},
      {"compound": "C=CCc1ccc(OCCOCCOc2ccc(C)cc2I)c(OC)c1", "inhibition": "13% (inactive)"},
      {"compound": "Cc1ccc(-c2n[nH]c(=S)n2/N=C/c2cc(Br)ccc2O)cc1", "inhibition": "15% (inactive)"},
      {"compound": "Cc1ccc(-c2nc3ccccc3o2)cc1NC(=O)COc1ccccc1C", "inhibition": "50% (active)"},
      {"compound": "CC(C)(C)C1CCC(C(=O)N/N=C/c2ccc(Cl)s2)CC1", "note": "(stereo not given)", "inhibition": "5% (inactive)"},
      {"compound": "C=CCOc1ccc(-c2nc3sc4c(c3c(=O)[nH]2)CCCC4)cc1OC", "inhibition": "30% (inactive)"},
      {"compound": "O=C1NC(=S)S/C1=C\\c1ccc(OS(=O)(=O)c2cccc([N+](=O)[O-])c2)cc1", "inhibition": "31% (inactive)"},
      {"compound": "Cc1nc2n(CC(=O)N3CCOCC3)c3ccccc3n2n1", "inhibition": "1% (inactive)"},
      {"compound": "O=C(O)CCC(=O)N1N=C(c2c(-c3ccccc3)c3cc(Cl)ccc3[nH]c2=O)CC1c1ccc([N+](=O)[O-])cc1", "note": "(stereo not given)", "inhibition": "18% (inactive)"},
      {"compound": "CCOC(=O)C1=C(C)N=c2s/c(=C\\c3ccc(-c4ccc(Cl)cc4)o3)c(=O)n2C1c1ccc(OC)c(OC)c1", "note": "(stereo not given)", "inhibition": "13% (inactive)"},
      {"compound": "O=C(Cc1ccc(Cl)cc1)Nc1ccc2oc(-c3ccccc3Br)nc2c1", "inhibition": "24% (inactive)"},
      {"compound": "Cc1ccc2nc(-c3ccc(C)c(NC(=O)c4ccc5ccccc5c4)c3)oc2c1", "inhibition": "19% (inactive)"},
      {"compound": "CCSc1nc2c(C)c(O)c(C)cc2[nH]1", "inhibition": "0% (inactive)"},
      {"compound": "Cc1ccc2nc(-c3ccc(C)c(NC(=S)NC(=O)c4cccc(Br)c4)c3)oc2c1", "inhibition": "22% (inactive)"},
      {"compound": "C=CCNC(=O)CN(c1cccc(OC)c1)S(=O)(=O)c1ccccc1", "inhibition": "0% (inactive)"},
      {"compound": "CCc1ccc2oc(-c3ccc(C)c(NC(=O)COc4ccccc4)c3)nc2c1", "inhibition": "44% (inactive)"},
      {"compound": "Cc1ccc(C(=O)NC(=S)Nc2ccc(-c3nc4cc(C)c(C)cc4o3)cc2)cc1", "inhibition": "10% (inactive)"},
      {"compound": "O=[N+]([O-])c1cccc(-n2nncc2C23CC4CC(CC(C4)C2)C3)c1", "inhibition": "19% (inactive)"},
      {"compound": "O=c1oc2cc(OCc3c(F)cccc3Cl)ccc2cc1-c1ccccn1", "inhibition": "8% (inactive)"},
      {"compound": "COc1cc2ccccc2cc1C(=O)Nc1ccc(Cl)c(Cl)c1", "inhibition": "24% (inactive)"},
      {"compound": "O=C(O)c1cccc([N+](=O)[O-])c1C(=O)Nc1cccc(Cl)c1", "inhibition": "7% (inactive)"},
      {"compound": "Cn1cc(/C=C2/SC(=O)N(c3ccccc3)C2=O)c2ccccc21", "inhibition": "12% (inactive)"},
      {"compound": "CSc1ccc(S(=O)(=O)N(CC(=O)NC2CCCCC2)c2ccc(C)cc2)cc1", "inhibition": "13% (inactive)"},
      {"compound": "CC(C)(C)c1ccc(C(=O)NCCSc2ccc(Cl)cc2)cc1", "inhibition": "19% (inactive)"},
      {"compound": "COc1ccc(-n2nc3ccc(NC(=O)COc4ccccc4Cl)cc3n2)cc1", "inhibition": "32% (inactive)"},
      {"compound": "COc1cc(C(=O)N/C(=C/c2ccco2)C(=O)Nc2ccccc2)cc(OC)c1OC", "inhibition": "9% (inactive)"},
      {"compound": "CCOc1ccc(N2C(=O)/C(=C/c3ccc(N(CC)CC)o3)C(=O)NC2=S)cc1", "inhibition": "21% (inactive)"},
      {"compound": "CCN(CC)CCOc1ccccc1C", "inhibition": "3% (inactive)"},
      {"compound": "O=[N+]([O-])c1cc([N+](=O)[O-])c(N2CCN(c3ccccc3Cl)CC2)cc1Nc1ccc(Br)cc1", "inhibition": "5% (inactive)"},
      {"compound": "CCOc1ccccc1N=C1C(=O)Nc2ccc([N+](=O)[O-])cc21", "inhibition": "2% (inactive)"},
      {"compound": "O=C(Nc1ccc(NC(=O)c2ccc(Cl)cc2Cl)c(Cl)c1)c1ccccc1", "inhibition": "3% (inactive)"},
      {"compound": "O=C1CSC(c2ccc(Cl)c(Cl)c2)N1CCc1ccccc1", "note": "(stereo not given)", "inhibition": "7% (inactive)"},
      {"compound": "Cc1sc(NC(=O)c2ccc(Br)o2)c(C#N)c1C", "inhibition": "4% (inactive)"},
      {"compound": "COc1cc(C(=O)Nc2ccc(Cc3ccc(NC(=O)c4cc(OC)c(OC)c(OC)c4)cc3)cc2)cc(OC)c1OC", "inhibition": "1% (inactive)"},
      {"compound": "O=C1NC(=Nc2cccc(Cl)c2Cl)S/C1=C\\c1ccccc1", "inhibition": "12% (inactive)"},
      {"compound": "O=C(Nc1ccc(OC(F)(F)F)cc1)c1cccc(OCc2ccccc2)c1", "inhibition": "0% (inactive)"},
      {"compound": "Cc1ccc2oc(-c3ccc(NC(=O)c4cccnc4)cc3O)nc2c1", "inhibition": "21% (inactive)"},
      {"compound": "Cc1ccccc1N1C(=O)/C(=C/c2ccc(I)o2)C(=O)NC1=S", "inhibition": "18% (inactive)"},
      {"compound": "O=C1NC(=O)N(Cc2ccco2)C(=O)/C1=C\\C=C\\c1ccccc1", "inhibition": "52% (active)"},
      {"compound": "O=C(NN1C(=O)/C(=C/c2ccc(O)c(O)c2)SC1=S)c1ccc(Br)cc1", "inhibition": "58% (active)"},
      {"compound": "O=C1c2ccccc2NC(c2ccccc2O)N1c1ccc(Cl)cc1", "note": "(stereo not given)", "inhibition": "12% (inactive)"},
      {"compound": "Nc1cccc(-c2nc3cc(Cl)cc(Cl)c3o2)c1", "inhibition": "55% (active)"}
    ]}
  ]
}
